Hits are enriched below; roughly 1.6% of the tested compounds scored in any of these assays.
KCNQ2 inh: inhibitors of rat KCNQ2 potassium channel | B-score at 10 µM | 1.1% of 310,000 active | CHO-K1 KCNQ2, FluxOR thallium flux, 20 min; hits give low values | AID 2156 | O88943;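 active = fluorescence ratio B-score at most minus 3 library SDs, with starting brightness B-score within 2 library SDs, cut at about -5.5 in these data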
Target sequence (O88943 whole entry, looked up): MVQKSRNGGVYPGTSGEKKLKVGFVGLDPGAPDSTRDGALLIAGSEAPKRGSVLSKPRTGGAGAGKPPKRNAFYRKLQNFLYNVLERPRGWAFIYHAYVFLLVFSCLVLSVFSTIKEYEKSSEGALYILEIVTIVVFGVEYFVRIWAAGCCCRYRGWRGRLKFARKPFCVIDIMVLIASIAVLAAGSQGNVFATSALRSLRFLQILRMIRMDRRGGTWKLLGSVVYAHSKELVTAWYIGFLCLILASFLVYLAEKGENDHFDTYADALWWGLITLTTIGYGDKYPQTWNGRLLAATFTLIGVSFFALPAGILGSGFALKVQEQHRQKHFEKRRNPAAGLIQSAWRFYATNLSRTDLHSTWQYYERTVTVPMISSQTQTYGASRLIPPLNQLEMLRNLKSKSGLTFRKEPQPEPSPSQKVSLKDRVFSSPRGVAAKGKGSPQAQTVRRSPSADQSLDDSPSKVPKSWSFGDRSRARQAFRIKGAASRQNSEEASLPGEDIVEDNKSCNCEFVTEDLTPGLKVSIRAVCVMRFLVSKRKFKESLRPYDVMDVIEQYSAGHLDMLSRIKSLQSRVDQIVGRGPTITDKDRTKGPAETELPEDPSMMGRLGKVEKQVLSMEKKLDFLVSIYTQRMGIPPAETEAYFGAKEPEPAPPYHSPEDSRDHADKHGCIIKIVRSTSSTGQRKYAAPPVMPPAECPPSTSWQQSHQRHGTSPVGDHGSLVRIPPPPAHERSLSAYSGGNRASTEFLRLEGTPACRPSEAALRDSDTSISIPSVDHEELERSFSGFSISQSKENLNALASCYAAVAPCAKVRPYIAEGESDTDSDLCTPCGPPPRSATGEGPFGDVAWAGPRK
KCNQ2 pot: potentiators of rat KCNQ2 potassium channel; 0.54% of 310,000 active; B-score at 10 µM; O88943; CHO-K1 KCNQ2, FluxOR thallium flux fluorescence; hits give high values;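 active = fluorescence ratio B-score at least 3 SD of library B-scores, with initial fluorescence B-score within 3 of them, cut at about 5.3 in these data; same plate scores as AID 2156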;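 also: B-score of peak minus minimum over baseline fluorescence ratio after K+ and Tl+ stimulus; positive B-score means potentiation of KCNQ2 with more thallium influx and brighter signal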
An asterisk follows results filed as active; i = inactive; . = no result shown.

SMILES	KCNQ2 inh	KCNQ2 pot
CCOc1cc(N2CCOCC2)c(OCC)cc1NC(=S)NCCCOC	i	.
C#CCN(C)CC/C=C1\c2ccccc2CSc2ccccc21	-5.99*	-5.99
Nc1ccc2nc(SCc3ccc([N+](=O)[O-])cc3)sc2c1	i	.
CC(C)Cc1nc2ccccc2n1CCc1ccccc1	i	.
Cc1nc(N2CCN(Cc3ccc4c(c3)OCO4)CC2)nc2c1C(=O)CC(c1ccco1)C2 (stereo not given)	i	.
CN(C)c1ccc(C=NC(CO)C(O)c2ccc([N+](=O)[O-])cc2)cc1 (stereo not given)	i	.
Cc1ccccc1CSCC(=O)NCCSc1ccccn1	i	.
CCOC(=O)C(NC(=O)c1ccccc1Cl)(Nc1ccc(C(F)(F)F)cc1)C(F)(F)F (stereo not given)	i	.
CCC1(CC)C(=O)C2=C3C1[C@H](C(=O)OC)CC(C(=O)OC)C[C@H]3n1c(=O)n(C)c(=O)n1[C@H]2C (stereo not given in full)	-7.48*	-7.48
COc1cccc(CN2CCC(N(CCc3ccccc3)Cc3ccccc3)CC2)c1OC	i	.
O=C1N=C(N2CCOCC2)S/C1=C\c1cccs1	i	8.82*
COCCCn1c(=O)c2ccccc2n(Cc2cc(C(=O)OC)ccc2OC)c1=O	i	.
O=C(NCCc1ccc(Cl)cc1)c1cc(-c2ccncc2)nc2ccccc12	i	.
Clc1nnc(N/N=C/c2ccccc2)c2ccccc12	i	0.13
CCn1c(=O)n(CC)c2cc(N3CCCC3)c(NC(=O)c3cccc(C)c3)cc21	i	.
Cc1ccc(Cl)c(OC(=O)Cn2cnc3c2c(=O)n(C)c(=O)n3C)c1	i	0.05
CN(C)CCN(C(=O)c1ccc2c(c1)OCCO2)c1nc2ccc(Cl)cc2s1	i	0.29
CC[C@H](NC(=O)c1c(C)c(-c2ccccc2)nc2ccccc12)c1ccccc1	-10.6*	-10.6
O=C(/C=C/c1ccccc1O)c1ccco1	i	.
Cc1cccc2c1OCC/C2=N\NC(=O)COc1ccccc1	-7.28*	-7.28
Cn1nc(C(F)(F)F)c2cc(NC(=O)OCc3ccc(F)cc3)sc21	i	4.4
CC(C)Cc1nnc(NC(=O)CCC(=O)N2CCN(c3ccccc3F)CC2)s1	i	0.34
O=C(Nc1cccc(N=Cc2cc(Cl)cc(Br)c2O)c1)c1ccco1	i	10.1*
Cc1ccc(S(=O)(=O)N(C)CCCC(=O)Nc2ccc(C)cc2C)cc1	i	6.23*
CCCc1cnc(N2CCN(C(=O)c3ccc(OC)cc3)CC2)nc1	i	0.85
SMILES	KCNQ2 inh	KCNQ2 pot
O=C(Nc1ccc(F)cc1F)c1sccc1SCc1cccc(C(F)(F)F)c1	-5.94*	-5.94
COc1ccc(-c2cc(C(=O)NN3CCOCC3)c3ccccc3n2)cc1OC	i	0.26
CC1CCN(C(=O)COC(=O)CSc2ccc(C(N)=O)cc2[N+](=O)[O-])CC1	i	.
Cc1cc2[nH]c(=O)c(=O)[nH]c2cc1S(=O)(=O)Nc1cccc(Cl)c1	i	.
CC(C)NS(=O)(=O)c1ccc(Oc2ncc(C(F)(F)F)cc2Cl)cc1	i	.
O=C(OC(C(=O)Nc1ccc(Cl)cc1C(F)(F)F)c1ccccc1)C1=COCCO1 (stereo not given)	i	.
CCC(C)NC(=O)c1ccc([N+](=O)[O-])c(Cl)c1 (stereo not given)	i	.
COc1ccc(-c2nc(CS(=O)CC(=O)NC3CCCCC3C)c(C)o2)cc1 (stereo not given)	i	0.5
C=CCN(c1cccc(C(F)(F)F)c1)S(=O)(=O)c1cccc(C(=O)OCC(=O)NCCC)c1	i	6.6*
CN1CCN(C2Cc3cc(F)ccc3Sc3ccc(Cl)cc32)CC1 (stereo not given)	i	.
COC(=O)c1cc(OC)nc2ccc(Br)cc12	i	.
Cc1cc(C)c2[nH]c(O)c(N=NC3=NC(=O)CS3)c2c1	i	0.94
CCC1c2ccc(C)n2CCN1C(=O)Nc1ccccc1C(=O)OC (stereo not given)	i	.
Cc1cc(C)n(C(C)CNS(=O)(=O)c2ccccc2)n1 (stereo not given)	i	.
CCOc1cc2[nH]c(=S)n(CCOC)c(=O)c2cc1OCC	i	0.16
COc1ccc(C(=O)Nn2c(SCC(=O)c3ccccc3)nc3ccccc3c2=O)cc1	i	.
COc1ccccc1N1CCN(/N=C/c2cccc(OC)c2O)CC1	i	.
COc1ccc(CN(C(C)=O)c2cccc(C)c2C)cc1	i	.
O=C(c1sc2ccccc2c1Cl)N1CCN(c2ccccc2F)CC1	i	.
CC1CCCN(C(=O)c2cc(S(=O)(=O)N3CCCCC3)c[nH]2)C1 (stereo not given)	i	.
COc1ccc(-c2nn(-c3ccccc3)cc2C(=O)NC(=S)Nc2cc(Cl)ccc2Cl)cc1	-7.68*	-7.68
Cc1cc(C(=O)OC(C(=O)Nc2cccc(C(F)(F)F)c2)c2ccccc2)c(C)o1 (stereo not given)	-5.81*	-5.81
COC(=O)c1ccc(C(=O)OC)c(NC(=O)COC(=O)C2CCC(C(C)(C)C)CC2)c1 (stereo not given)	-5.9*	-5.9
COc1ccccc1C(=O)Nc1ccncc1	i	.
COCCNC(=O)C1CC(c2ccc(C(F)(F)F)cc2)=NO1 (stereo not given)	i	.
SMILES	KCNQ2 inh	KCNQ2 pot
Cc1ccc(-n2cccc2/C=C2/C(=N)N3C(=NC2=O)SN=C3S(C)(=O)=O)cc1	i	.
Cc1ccc(OCC(=O)N(c2ccccn2)C2CCCCC2)c(C)c1	-6.39*	-6.39
Cc1nc2ccccc2n1Cc1ccccc1	i	.
CCSc1nc(=S)cc(C)[nH]1	i	12.9*
CCSC1=C(C#N)C(c2cccs2)C(C(=O)OC)=C(C)N1 (stereo not given)	i	1.4
O=C(NC(=S)NCCc1ccccc1)c1cccc(Cl)c1	i	.
CCOC(=O)C1=C(COC(=O)CNC(=O)c2ccc(Cl)cc2Cl)NC(=O)NC1C (stereo not given)	i	0.82
CCCCC(=O)Nc1ccc2c3c(cccc13)CC2	i	18.5*
O=C1CN(CC(=O)NC2CCCc3ccccc32)CCN1 (stereo not given)	i	0.51
COC(=O)N(NC(=O)C(O)(c1ccccc1)c1ccccc1)c1ccc(C)cc1	-5.91*	-5.91
Cc1ccc(NC(=O)CCc2ccc(C)o2)c(Br)c1	i	4.25
Cc1nc2ccc(Br)cc2c(-c2ccccc2)c1C(=O)O	i	.
CCN(CC)S(=O)(=O)c1cccc(NC(=O)COc2ccc(C#N)cc2OC)c1	i	7.54*
Cc1cc(C)cc(NC(=S)/C(=C(\[O-])c2ccc(Cl)s2)[n+]2cccc(C)c2)c1	-6.04*	-6.04
COc1cc(C#N)c(NC(=S)N2CCOCC2)cc1OC	i	.
Fc1ccc(NC(=S)Nc2nccs2)cc1	i	7.32*
COc1ccc(C(=O)NCCC2=CCCCC2)cc1	i	.

Source: PubChem BioAssay (Johns Hopkins Ion Channel Center)
